Only some compounds are listed: those with a hit (about 1.5% of all), similar ones and a draw of the others.
TMEM16A act = TMEM16A chloride channel activators or potentiators, primary screen, cell-based, HTS; Anoctamin-1 (Mus musculus), Q8BHY3; HEK293 TMEM16A/YFP-H148Q/I152L, iodide quench fluorescence; hits give low values; B-score at 10 µM; 340,000 tested, 0.3% active;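 active = fluorescence-ratio B-score plate-corrected deviation score at least 3 library SD below zero, with starting fluorescence score within 5 deviations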;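 also: channel opened by trigger with iodide after compound preincubation; score built on the fluorescence ratio of max minus min over baseline; more negative score means more quench and so TMEM16A activation or potentiation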
DAGLB inh = DAGLB lipase inhibitors, primary screen, biochemical, fluorescence, HTS; Diacylglycerol lipase-beta (Homo sapiens), Q8NCG7; HEK293T DAGLB membrane lysate, EnzChek fluorogenic substrate; inhibition, % at 5.17 µM; 340,000 tested, 0.059% active; AID 504411, 2011; in the data active = inhibition above about 34%;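 also: 0% = enzyme with vehicle and 100% = wells lacking enzyme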
Target sequence (Q8NCG7 whole entry, looked up): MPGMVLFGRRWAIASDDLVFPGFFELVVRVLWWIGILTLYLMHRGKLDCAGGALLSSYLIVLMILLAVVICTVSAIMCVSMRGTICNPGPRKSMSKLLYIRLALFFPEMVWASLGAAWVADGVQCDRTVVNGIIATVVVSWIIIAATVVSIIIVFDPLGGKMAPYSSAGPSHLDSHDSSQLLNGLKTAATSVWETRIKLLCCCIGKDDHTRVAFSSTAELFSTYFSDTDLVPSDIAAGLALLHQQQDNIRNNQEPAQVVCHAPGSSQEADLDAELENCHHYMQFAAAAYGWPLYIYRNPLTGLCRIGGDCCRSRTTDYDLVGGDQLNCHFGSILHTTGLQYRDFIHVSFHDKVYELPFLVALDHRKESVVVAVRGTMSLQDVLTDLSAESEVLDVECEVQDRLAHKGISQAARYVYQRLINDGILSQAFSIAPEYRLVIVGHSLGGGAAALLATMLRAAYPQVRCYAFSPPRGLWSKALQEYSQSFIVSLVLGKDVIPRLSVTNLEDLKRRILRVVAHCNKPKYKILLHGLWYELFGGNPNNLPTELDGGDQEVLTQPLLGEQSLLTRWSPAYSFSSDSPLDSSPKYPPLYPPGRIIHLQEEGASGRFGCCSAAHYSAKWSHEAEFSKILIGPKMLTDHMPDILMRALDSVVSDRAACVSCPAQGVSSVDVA
hiPSC survival = enhancers of single-cell hiPSC survival, primary screen, ATPlite luminescence; 100% = ROCK inhibitor wells, 0% = DMSO; survival enhancement, % at 20 µM; 360,000 tested, 0.044% active; AID 602274, 2012; in the data active = survival enhancement above about 18%;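 also: cells exposed to compounds for 16 hours before the ATP read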
ANO1 block = TMEM16A chloride channel inhibitors, primary screen, cell-based, HTS; Anoctamin-1 (Mus musculus), Q8BHY3; HEK293 TMEM16A/YFP iodide influx fluorescence, ionomycin; normalized B-score (activity score, 25-100; higher = stronger inhibition) at 10 µM; 310,000 tested, 1.2% active; AID 588511, 2011;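 active = ratio plate-corrected score three or more library SD toward inhibition, starting fluorescence score within five deviations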;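 also: score derived from kinetic fluorescence span divided by baseline fluorescence per well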
ABCB6 inh MLPCN = ABCB6 transporter inhibitors, primary screen, K562-ABCB6 cells, flow cytometry, MLPCN library. ATP-binding cassette sub-family B member 6 (Homo sapiens), Q9NP58. K562-ABCB6 porphyrin accumulation, 1 h; hits give low values. fluorescence ratio to DMSO, % at 10 µM. 360,000 tested, 0.19% active. AID 602162, 2011;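 active = fluorescence ratio to DMSO below 75%, the collection mean minus 3 SD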;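 also: signal is porphyrin accumulated inside mitochondria; 100% equals median channel fluorescence of DMSO control wells; lower ratio means ABCB6 inhibition with less porphyrin fluorescence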
* = called active by the depositor; i = inactive; x = not tested or not shown.

SMILES	TMEM16A act	DAGLB inh	hiPSC survival	ANO1 block	ABCB6 inh MLPCN
N#Cc1ccc(OCC(O)CN2CCN(CC(O)COc3ccc(C#N)cc3)CC2)cc1 (stereo unspecified)	i	0.9	-0.5	i	101.0
CN(Cc1ccccc1)C(=O)CSc1nc2ccccc2c(=O)n1Cc1ccco1	i	-4.7	1.2	i	98.0
NNc1ccc2c(C(F)(F)F)cc(C(F)(F)F)nc2n1	i	0.3	0.8	i	102.0
CN(C)CCCN(C(=O)COc1ccccc1)c1nc2ccc(Cl)cc2s1	-6.02*	1.4	-0.9	i	98.0
CC(C)CN1C(=O)c2ccc(C(=O)Nc3ccccn3)cc2C1=O	i	-1.9	4.4	i	101.0
Cc1ccc(C)c(CSc2nnc(CCN)o2)c1	i	-0.4	-0.6	i	98.0
Cc1c(CCOC(=O)C23CC4CC(CC(C)(C4)C2)C3)sc[n+]1CC(=O)c1ccccc1	i	2.6	-0.6	i	94.0
C/C(=N\NC(=O)c1ccc(CN2CCc3ccccc3C2)cc1)c1ccccc1O	i	-3.8	0.7	100*	91.0
O=C(Nc1ccccc1C(=O)N1CCN(c2cccc(Cl)c2)CC1)C1=CSCCO1	-28.1*	1.1	-0.5	i	97.0
O=C1NC(=Nc2ccccc2Cl)S/C1=C\c1cccc([N+](=O)[O-])c1	i	16.4	-0.3	25*	103.0
Cc1cn([C@H]2C[C@H](O)[C@@H](CCC(=O)NCCCc3ccccc3)O2)c(=O)[nH]c1=O	x	x	-1.9	x	100.0
CC1CCN(C(=O)C(NS(=O)(=O)c2cccc3nsnc23)C(C)C)CC1 (stereo unspecified)	i	2.0	-0.3	i	99.0
O=C(NCCc1ccc(Cl)cc1)c1ccc(CNc2c(N3CCOCC3)c(=O)c2=O)cc1	-6.64*	0.7	0.3	i	93.0
C=CC[n+]1c(-c2ccc(OC)c(OC)c2)csc1NNC(=O)Nc1ccccc1	i	0.1	4.9	100*	96.0
CCOC(=O)C1CCN(S(=O)(=O)c2ccc3c(c2)CC(C)N3C(=O)C2CCC2)CC1 (stereo unspecified)	i	-0.3	0.7	25*	99.0
CCOc1cc(C)c(-c2onc(C(F)(F)F)c2-c2csc(C)n2)c(O)c1	i	-11.3	-1.3	100*	104.0
Oc1ccc(CCNc2ncnc3ccc(Cl)cc23)cc1	i	-0.4	-1.2	100*	98.0
Cn1ccc2cc(-c3ccc4ncnc(NCc5cccs5)c4c3)ccc21	i	0.9	-2.1	x	97.0
COc1ccc(S(=O)(=O)Nc2c(C(=O)O)[nH]c3ccccc23)cc1	i	0.0	-0.4	i	101.0
CCCNC(=O)c1ccccc1NC(=O)c1cccc(-n2cnnn2)c1	i	-0.8	-0.3	x	91.0
O=C(COc1ccc(-n2ccnc2)cc1)Nc1cccc(Cl)c1	i	0.2	2.6	25*	103.0
CCOc1ccc(C(=O)Nc2cc(C)ccn2)cc1	i	-4.6	-2.5	i	101.0
C=CCn1c(=S)[nH]c2ccc(Br)cc2c1=O	i	-3.1	0.8	i	95.0
CC1(C)[C@@H](O)CC[C@]2(C)C3C(O)C=C4[C@H]5C[C@@](C)(C(=O)O)CC[C@]5(C)CC[C@]4(C)[C@]3(C)CC[C@@H]12 (stereo partly specified)	x	x	x	100*	x
Cn1cc(CN2CCC(C(=O)NC(c3ccc(F)cc3)c3ccc4ccccc4n3)CC2)c2ccccc21 (stereo unspecified)	x	x	-4.0	x	95.0
SMILES	TMEM16A act	DAGLB inh	hiPSC survival	ANO1 block	ABCB6 inh MLPCN
COc1ccc(-c2csc3ncn(Cc4ccccc4)c(=O)c23)cc1	i	-5.3	-0.4	i	112.0
O=C(C1CCC1)N1CCc2cc(S(=O)(=O)N3CCCCC3)ccc21	i	-0.7	-2.2	i	91.0
COCCC1CCCCN1C(=O)c1ccc(OC2CCN(C(C)=O)CC2)c(OC)c1 (stereo unspecified)	i	-5.6	-0.4	i	96.0
COc1cccc(-c2ccc3nnc(SCC(=O)N4CCCC4)n3n2)c1	-4.74*	2.5	0.2	i	98.0
O=C(/C=C/c1ccc(OC(F)F)cc1)Nc1cccc(S(=O)(=O)NC2=NCCCCC2)c1	i	-1.2	-0.5	i	90.0
Cc1csc(SCC(=O)Nc2nncs2)n1	i	0.5	-0.7	i	101.0
C/C(=N\Nc1ccc(Cl)c(C(=O)O)c1)c1ccc(N2CCOCC2)cc1	i	-2.3	1.0	25*	94.0
CC(O)[C@H]1CNCCN1CCc1cccc(F)c1 (stereo partly specified)	-15.4*	-0.9	-0.2	i	96.0
S=C(Nc1ccc(Oc2ccccc2)cc1)NC1CCCCCC1	i	-11.2	-2.0	100*	87.0
O=C1NCCN1c1ccccc1	i	1.0	28.6*	x	95.0
CC(C)(C)OC(=O)NCCCCCc1nnc(SCc2c(F)cccc2Cl)o1	i	-5.2	0.4	100*	92.0
COc1ccc(NC(=S)N2CCC(c3nc4ccccc4[nH]3)CC2)c(OC)c1	i	2.6	0.1	i	66.0*
CN(CC(=O)Nc1nc2ccccc2s1)S(=O)(=O)c1ccc(Br)cc1	i	-3.0	-0.5	25*	100.0
CCOc1ccc(-c2nc(CSCC(=O)NC3CC3)c(C)o2)cc1	i	0.2	-0.2	i	99.0
CCc1nc2ccc(C(=O)NCCCN3CCCC3=O)cn2c1N(CCC(C)C)CCN(C)C	x	x	-3.5	x	96.0
CC(C)(C)OC(=O)NCCCCCc1nnc(SCc2ccccc2)o1	i	-7.9	-0.3	i	94.0
Cc1cc2nc(NCCCO)n(CC(=O)c3cc(C(C)(C)C)c(O)c(C(C)(C)C)c3)c2cc1C	i	-4.0	1.5	100*	97.0
Cc1cc(C)c(S(=O)(=O)NCCc2ccncc2)c(C)c1	i	-5.2	-0.5	i	100.0
N#CC(c1cccc(Cl)c1)c1ccc2c(C(F)(F)F)cc(C(F)(F)F)nc2n1 (stereo unspecified)	-4.8*	6.4	0.6	100*	92.0
Cn1c(Cl)c(/C=N/OC(=O)c2ccc(Cl)cc2)c2ccccc21	i	-2.0	22.2*	i	86.0
CN(C)C(=O)C(Sc1ccc(S(=O)(=O)N2CCCC2)cn1)c1ccccc1 (stereo unspecified)	i	-1.9	-0.3	x	92.0
O=C(Nc1cccnc1Cl)c1cccnc1Cl	i	-0.9	23.4*	i	101.0
CC(C)C(=O)Nc1ccc(NC(=S)NC(=O)c2ccccc2F)cc1	i	-0.8	-0.3	i	97.0
COc1ccc(N2CCN(C(=O)c3ccc(-c4nc5ccccc5s4)o3)CC2)cc1	-28.3*	0.1	-0.3	x	93.0
CCCCOC(=O)c1ccc(NC(=O)C(=O)NCCN(CC)CC)cc1	i	-1.3	0.4	i	103.0
